Structures are written as SMILES. A structure can be active in one record and inactive in another. Calls of active or inactive are those of the source. The calls were made as follows, unless noted: active = hit-call score of the fitted dose curve at least 0.9, where 1 is the maximum; inactive = score below 0.9.

Experimental findings from PubChem BioAssay (EPA / NIEHS) are described below.

A short description of assay [1]: CCTE_Shafer_MEA_dev_interburst_interval_mean: CCTE's Neural Network Formation Assay for Mean Interburst Interval, Shafer Lab (AID 2284046).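 Also: curve fitted for decrease in interburst interval relative to DMSO.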 The gist of the method: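 Primary rat cortical neurons on PEI-coated 48-well MEA plates (laminin added with cells at plating) (16 electrodes/well), exposed from plating day 0 with renewal at DIV 5 and 9. Mean inter-burst interval averaged over bursting electrodes, AUC across days 5, 7, 9, 12; DMSO baseline.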

Assay [2] in a line: CCTE_Shafer_MEA_dev_inter_network_spike_interval_mean: CCTE's Neural Network Formation Assay for Mean Inter-network Spike Interval, Shafer Lab (AID 2284047).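 As to AC50: potency for a decrease in mean inter-network spike interval below DMSO.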 In a few lines: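 Mean time between consecutive network-spike peaks, recorded extracellularly (adaptive spike detection) on DIV 5, 7, 9 and 12, summarized as trapezoidal AUC. Rat cortical cultures on MEAs dosed continuously days 0–12, re-dosed at feeds; loss-of-signal fit relative to DMSO.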

Assay [3] in a line: CCTE_Shafer_MEA_dev_network_spike_number: CCTE's Neural Network Formation Assay for Number of Network Spikes, Shafer Lab (AID 2284048).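 Also: synchronized bursts across electrodes counted on days 5 7 9 12 and integrated as AUC.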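 As to AC50: fit as a loss of signal meaning fewer network spikes than DMSO.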 The gist of the method: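 Number of network spikes (coordinated firing across electrodes) recorded on days 5, 7, 9 and 12 and summarised as area under the curve. Rat cortical cultures on MEA, continuous compound exposure with full medium/treatment exchange at DIV 5 and 9.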

Assay [4] can be described thus: CCTE_Shafer_MEA_dev_network_spike_peak: CCTE's Neural Network Formation Assay for Mean Number of Electrodes in Network Spike, Shafer Lab (AID 2284049).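 As to AC50: fitted for loss of signal meaning fewer electrodes in network spikes than DMSO.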 In a few lines:
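Rat cortical primary culture, 1.5 x 10^5 cells/well, 48-well MEA (16 electrodes/well). Dosing day 0 through DIV 12, full media/compound exchange DIV 5, 9. AxIS adaptive spike detection; AUC over days 5/7/9/12; loss-of-signal vs DMSO.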

The nature of assay [5]: CCTE_Shafer_MEA_dev_spike_duration_mean: CCTE's Neural Network Formation Assay for Mean Spike Duration, Shafer Lab (AID 2284051).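 As to AC50: potency for a decrease in mean network spike duration versus DMSO.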 The gist of the method: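 Spontaneous activity was recorded on days 5, 7, 9 and 12 from rat cortical cultures grown on microelectrode arrays and dosed continuously from day 0, with media and compound renewed after the DIV 5 and 9 recordings. Network-spike duration was collapsed by area under the curve.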

Assay [6] in a line: CCTE_Shafer_MEA_dev_network_spike_duration_std: CCTE's Neural Network Formation Assay for Standard Deviation of Network Spike Duration, Shafer Lab (AID 2284052).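 Also: hits are decreases in network spike duration SD versus DMSO vehicle.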 In a few lines: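 Network spike duration variability was collapsed across recordings on days 5, 7, 9 and 12 by trapezoidal area-under-curve and fitted downward against DMSO. Cultures were rat cortical neurons on PEI-coated MEA plates, dosed continuously from plating, refed with compound DIV 5/9.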

Assay [7] can be described thus: CCTE_Shafer_MEA_dev_per_network_spike_spike_number_mean: CCTE's Neural Network Formation Assay for Mean Number of Spikes in a Network Spike, Shafer Lab (AID 2284053).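 As to AC50: fitted as decrease in spikes per network spike relative to DMSO.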 In a few lines: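 Mean spike count within each network spike, taken in a 0.05 s window at its peak, was recorded on days 5, 7, 9 and 12 and integrated as trapezoidal area under the curve. Rat cortical cultures on MEA plates received continuous compound from day 0, refreshed at medium changes on DIV 5 and 9.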

Assay [8] in a line: CCTE_Shafer_MEA_dev_per_network_spike_spike_percent: CCTE's Neural Network Formation Assay for Percent of Spikes in a Network Spike, Shafer Lab (AID 2284054). In a few lines:
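Metric: fraction of spikes falling in a 0.05 s window at network-spike peaks. Recordings were made on days 5, 7, 9 and 12 and collapsed by trapezoidal AUC. Cultures were rat cortical neurons on MEA plates, dosed continuously from plating, re-dosed at media changes.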

The next assay concerns DIO2 (gene 1734). Kind of assay: CCTE_GLTED_hDIO2: CCTE's human Deiodinase 2 (DIO2) Inhibition Assay, Great Lakes Toxicology and Ecology Division (GLTED) Lab (AID 2284050; active = hit-call score of the fitted dose curve at least 0.9, where 1 is the maximum). In a few lines: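 Readout: absorbance from Sandell-Kolthoff detection of free iodide released by human DIO2 during a 3 h incubation with chemical. Cell-free format, n=3; activity fitted relative to DMSO negative control.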

Another assay deals with DIO3 (gene 1735). The assay is described as follows: CCTE_GLTED_hDIO3: CCTE's human Deiodinase 3 (DIO3) Inhibition Assay, Great Lakes Toxicology and Ecology Division (GLTED) Lab (AID 2284055; active = hit-call score of the fitted dose curve at least 0.9, where 1 is the maximum;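 also: potency is for inhibition seen as loss of released iodide signal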). On the procedure:
CCTE_GLTED_hDIO3 is a cell-free, single-readout assay designed to test the inhibitory activity of chemicals toward human iodothyronine Deiodinase type 3 (DIO3) enzyme. Enzyme is incubated in presence of test chemical for 3 hours during which uninhibited enzyme liberates free iodide from substrate. Free iodide is measured in a second step using the Sandell-Kolthoff method.CCTE_GLTED_hDIO3 is the assay component measured from the CCTE_GLTED_hDIO3 assay. It is designed to make measurements of enzyme activity, a form of enzyme reporter, as detected with absorbance signals by spectrophotometry.Data from the assay component CCTE_GLTED_hDIO3 was analyzed into 1 assay endpoint. This assay endpoint, CCTE_GLTED_hDIO3, was analyzed in the positive analysis fitting direction relative to DMSO as the negative control and baseline of activity. Using a type of enzyme reporter, loss-of-signal activity can be used to understand changes in the enzymatic activity as they relate to the gene DIO3. Furthermore, this assay endpoint can be referred to as a primary readout, because the performed assay has only produced 1 assay endpoint. To generalize the intended target to other relatable targets, this assay endpoint is annotated to the 'deiodinase' intended target family, where the subfamily is 'deiodinase Type 3'.
[…] assay, developed at Great Lakes Toxicology and Ecology Division (GLTED) within the EPA's Center for Computational Toxicology and Exposure (CCTE), is designed to test the chemicals' ability to inhibit DIO3. Assay uses human deiodinase type 3 (DIO3) enzyme produced with adenovirus expression system. Assay is based on iodide release measured by the Sandell-Kolthoff method and is run in 96-well plate format with assay plates run in triplicate (n=3). The method used for the deiodinase assay was largely based on Renko et al. (2012, 2015). These works describe the utilization of the SK reaction to measure deiodinase-liberated iodide in a 96-well-plate format. The SK reaction is based on the reduction of the yellow-colored cerium IV to the non-colored cerium III by arsenic, with the rate of this reaction increased in the presence of iodide in a concentration-dependent manner (Sandell and Kolthoff, 1937). Iodinated test chemicals can interfere as competitive inhibitors, or if the stock chemical has contaminating free-iodide present. Other chemicals, e.g.: nitrite, iron, and thiocyanate can interfere with the Sandell-Kolthoff reaction (see Sandell and Kolthoff, 1937).

Turning to `OCC(F)(F)C(F)(F)C(F)(F)C(F)(F)C(F)(F)C(F)(F)C(F)(F)C(F)(F)C(F)(F)C(F)(F)C(F)(F)F`, the half-maximal activity concentration (AC50) was 26.4 µM (active) in [1]; 8.24 µM (active) in assay [4]; 6.13 µM (active) in assay [5]; 6630 nM (active) in [7]; 9.08 µM (active) in assay [8]. Moreover, the call in [1], in assay [2], in [3], in [4], in [5] and in [6] was inactive. Further, the outcome in [7] and in assay [8] was inactive.
With `FC(F)=C(F)C(F)(F)C(F)(F)C(F)(F)C(F)F`, the call in assay [1], in [2], in [3], in assay [4], in assay [5] and in assay [6] was inactive. Further, the outcome in assay [7] and in assay [8] was inactive.
For the compound `O=C(F)C(F)(F)C(F)(F)C(F)(F)C(F)F`, the result in assay [1], in assay [2], in [3], in [4], in assay [5] and in assay [6] was inactive. Also, the compound was classed as inactive in [7] and in assay [8].
Take `COC(=O)C(F)(F)C(F)(F)C(F)(F)C(F)(F)C(F)(F)F`: the outcome in assay [1], in assay [2], in assay [3], in [4], in assay [5] and in assay [6] was inactive. The compound was classed as inactive in assay [7] and in assay [8].
Turning to `CN(Cc1cnc2nc(N)nc(N)c2n1)c1ccc(C(=O)N[C@@H](CCC(=O)O)C(=O)O)cc1`, the AC50 in assay [1] is 0.136 µM (active); in assay [2] it was 30.8 nM (active); in assay [3], 25.8 nM (active); in [4], 0.0279 µM (active); in assay [5] it was 0.0343 µM (active); in assay [6], 42.2 nM (active). Besides, the AC50 in [7] is 25.8 nM (active); in assay [8] it was 0.0253 µM (active).
On to `NC(C(F)(F)F)C(F)(F)F`, for which the outcome in [1], in [2], in assay [3], in assay [4], in assay [5] and in assay [6] was inactive. Moreover, the call in assay [7] and in [8] was inactive.
Take `COC(=O)C(F)(F)C(F)(F)C(F)(F)F`: the compound was called inactive in assay [1], in assay [2], in assay [3], in assay [4], in assay [5] and in assay [6]. For the same compound, the call in [7] and in assay [8] was inactive.
In the case of `O=CC(F)(F)C(F)(F)C(F)(F)C(F)F`, the outcome in assay [1], in [2], in [3], in assay [4], in assay [5] and in [6] was inactive. For the same compound, the outcome in assay [7] and in assay [8] was inactive.
As to `C=CC(F)(F)C(F)(F)C(F)(F)C(F)(F)F`, the compound was classed as inactive in [1], in [2], in assay [3], in assay [4], in assay [5] and in [6]. In addition, the result in [7] and in [8] was inactive.
For the compound `O=C(CCCN1CCC(O)(c2ccc(Cl)cc2)CC1)c1ccc(F)cc1`, the half-maximal activity concentration (AC50) in assay [1] was 3.12 µM (active); in assay [3], 568 nM (active); in [4] it was 2.02 µM (active); in assay [5], 1.78 µM (active); in assay [6], 1880 nM (active); in [7], 753 nM (active). For the same compound, in assay [8], the AC50 is 2.98 µM (active). Besides, the compound was classed as inactive in [2].
As for `FCOC(C(F)(F)F)C(F)(F)F`, the compound was called inactive in [1], in assay [2], in assay [3], in assay [4], in [5] and in assay [6]. Besides, the outcome in assay [7] and in [8] was inactive.
For the compound `O=C(O)CCC(F)(F)C(F)(F)C(F)(F)C(F)(F)C(F)(F)F`, the result in assay [1], in assay [2], in assay [3], in assay [4], in assay [5] and in assay [6] was inactive. Further, the compound was classed as inactive in [7] and in assay [8].
`O=C(C=C(O)C(F)(F)F)C(F)(F)F`: the result in assay [1], in [2], in assay [3], in assay [4], in assay [5] and in assay [6] was inactive. The compound was called inactive in [7] and in assay [8].
`CCCCCCCCCCCC`: the AC50 with DIO2 (gene 1734) was 24.5 µM (active); in the assay on DIO3 (gene 1735), 22.7 µM (active).
